Measured values: the supplement of paper PMC6555819

What was measured:
Test in all cases: PBM binding z-score (relative to random genomic background probes); higher = stronger binding; sequences stand for … in GC…GCGATTGACAGCGTAGAATGAAGG
[1] = system: FXR:RXRa (NR concentration 270 nM, RXRa partner concentration 90 nM)
How it was run: (§1)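 Probes were double-stranded and carried 34-nt variable regions with direct-repeat seeds, single-nucleotide variants, half-site ablations and random human genomic background sequences, printed on custom Agilent 4×180K protein-binding microarrays. Arrays were incubated 1 h with ligand-free nuclear receptor dimers in PBS pH 7.4, 2% milk, 0.02% Triton X-100, 1 mM DTT, 0.2 mg/mL BSA and 0.4 mg/ml salmon testes DNA. Antibodies against each partner (one per run) detected binding, and scanned fluorescence was regression-normalized. Binding z-scores use the random background probes as reference.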

[2] = system: LXRa:RXRa (NR concentration 270 nM, RXRa partner concentration 90 nM)
How it was run: as §1

[3] = system: LXRa homodimer (NR concentration 270 nM)
How it was run: as §1

[4] = system: LXRb:RXRa (NR concentration 270 nM, RXRa partner concentration 90 nM)
How it was run: as §1

[5] = system: LXRb homodimer (NR concentration 270 nM)
How it was run: as §1

[6] = system: PPARa:RXRa (NR concentration 270 nM, RXRa partner concentration 90 nM)
How it was run: as §1

[7] = system: PPARg:RXRa (NR concentration 180 nM, RXRa partner concentration 90 nM)
How it was run: as §1

[8] = system: PPARg:RXRa 270nM:90nM, anti-RXR (NR concentration 270 nM, RXRa partner concentration 90 nM)
How it was run: as §1

[9] = system: PPARg:RXRa 30nM:10nM, anti-RXR (NR concentration 30 nM, RXRa partner concentration 10 nM)
How it was run: as §1

[10] = system: PPARg:RXRa 90nM:30nM, anti-RXR (NR concentration 90 nM, RXRa partner concentration 30 nM)
How it was run: as §1

[11] = system: PPARg:RXRa DBDmut IVT, anti-RXR (DBD mutation: RXRa K156A/R161A, NR concentration 270 nM, RXRa partner concentration 90 nM)
How it was run: as §1

[12] = system: PPARg:RXRa IVT, anti-PPARg (NR concentration 270 nM, RXRa partner concentration 90 nM)
How it was run: as §1

[13] = system: PPARg DBDmut:RXRa IVT, anti-PPARg (DBD mutation: PPARg1 K132A/R137A, NR concentration 270 nM, RXRa partner concentration 90 nM)
How it was run: as §1

[14] = system: PPARg DBDmut IVT, anti-PPARg (DBD mutation: PPARg1 K132A/R137A, NR concentration 270 nM)
How it was run: as §1

[15] = system: PPARg homodimer (NR concentration 180 nM)
How it was run: as §1

[16] = system: PXR:RXRa (NR concentration 270 nM, RXRa partner concentration 90 nM)
How it was run: as §1

[17] = system: PXR homodimer (NR concentration 270 nM)
How it was run: as §1

[18] = system: RARa:RXR (NR concentration 270 nM, RXRa partner concentration 90 nM)
How it was run: as §1

[19] = system: RARa homodimer (NR concentration 270 nM)
How it was run: as §1

[20] = system: RARb:RXRa (NR concentration 270 nM, RXRa partner concentration 90 nM)
How it was run: as §1

## CCTACTGGGCCACGAAAGGTCATTCATTCAGTGA
[1]
  PBM binding z-score: 3.89
[2]
  PBM binding z-score: 5.43
[3]
  PBM binding z-score: 6.05
[4]
  PBM binding z-score: 4.47
[5]
  PBM binding z-score: 0.659
[6]
  PBM binding z-score: 4.73
[7]
  PBM binding z-score: 4.8
[8]
  PBM binding z-score: 5.02
[9]
  PBM binding z-score: 1.88
[10]
  PBM binding z-score: 4.42
[11]
  PBM binding z-score: 5.95
[12]
  PBM binding z-score: 5.87
[13]
  PBM binding z-score: 1.4
[14]
  PBM binding z-score: 0.0477
[15]
  PBM binding z-score: 3.21
[16]
  PBM binding z-score: 5.7
[17]
  PBM binding z-score: 2.12
[18]
  PBM binding z-score: 5.5
[19]
  PBM binding z-score: 1.45
[20]
  PBM binding z-score: 4.15

## TCTCGGAGGACACGAAGGTCAGAGCTTTCCAGAG
[1]
  PBM binding z-score: 1.16
[2]
  PBM binding z-score: 1.13
[3]
  PBM binding z-score: -0.0274
[4]
  PBM binding z-score: 0.923
[5]
  PBM binding z-score: -1.06
[6]
  PBM binding z-score: 1.98
[7]
  PBM binding z-score: 0.444
[8]
  PBM binding z-score: 1.45
[9]
  PBM binding z-score: 2.1
[10]
  PBM binding z-score: 1.96
[11]
  PBM binding z-score: 1.65
[12]
  PBM binding z-score: 0.886
[13]
  PBM binding z-score: -0.279
[14]
  PBM binding z-score: -1.37
[15]
  PBM binding z-score: 0.322
[16]
  PBM binding z-score: 1.97
[17]
  PBM binding z-score: 0.404
[18]
  PBM binding z-score: 2.05
[19]
  PBM binding z-score: -0.212
[20]
  PBM binding z-score: 3.38

## TGAATGAGGTTAAAGATCAGGTAACGTGGCGTCG
[1]
  PBM binding z-score: 3.32
[2]
  PBM binding z-score: 2.73
[3]
  PBM binding z-score: -0.204
[4]
  PBM binding z-score: 1.82
[5]
  PBM binding z-score: 0.134
[6]
  PBM binding z-score: 4.75
[7]
  PBM binding z-score: 5.6
[8]
  PBM binding z-score: 5.96
[9]
  PBM binding z-score: 4.89
[10]
  PBM binding z-score: 6.01
[11]
  PBM binding z-score: 2.2
[12]
  PBM binding z-score: 3.62
[13]
  PBM binding z-score: 0.604
[14]
  PBM binding z-score: 0.742
[15]
  PBM binding z-score: 0.811
[16]
  PBM binding z-score: 2.19
[17]
  PBM binding z-score: 0.0433
[18]
  PBM binding z-score: 3.18
[19]
  PBM binding z-score: 0.33
[20]
  PBM binding z-score: 2.01

## TATATAGGGTCAAAGGCCAGAGTACGAATGTCGA
[1]
  PBM binding z-score: 7.32
[2]
  PBM binding z-score: 6.1
[3]
  PBM binding z-score: 2.48
[4]
  PBM binding z-score: 5.05
[5]
  PBM binding z-score: 2.01
[6]
  PBM binding z-score: 6.35
[7]
  PBM binding z-score: 8.65
[8]
  PBM binding z-score: 7.34
[9]
  PBM binding z-score: 5.8
[10]
  PBM binding z-score: 7.54
[11]
  PBM binding z-score: 3.56
[12]
  PBM binding z-score: 5.37
[13]
  PBM binding z-score: 1.12
[14]
  PBM binding z-score: 1.69
[15]
  PBM binding z-score: 2
[16]
  PBM binding z-score: 4.21
[17]
  PBM binding z-score: 0.472
[18]
  PBM binding z-score: 5.56
[19]
  PBM binding z-score: 0.52
[20]
  PBM binding z-score: 4.49

## CGTCAAAGTGCAAGGTAACGTAACAGAAAGCAGC
[1]
  PBM binding z-score: 0.00612
[2]
  PBM binding z-score: 0.219
[3]
  PBM binding z-score: -0.312
[4]
  PBM binding z-score: 0.159
[5]
  PBM binding z-score: -0.589
[6]
  PBM binding z-score: 0.731
[7]
  PBM binding z-score: 0.773
[8]
  PBM binding z-score: 0.593
[9]
  PBM binding z-score: -0.0711
[10]
  PBM binding z-score: 0.326
[11]
  PBM binding z-score: 0.0283
[12]
  PBM binding z-score: 0.682
[13]
  PBM binding z-score: -0.0131
[14]
  PBM binding z-score: -0.0811
[15]
  PBM binding z-score: 0.153
[16]
  PBM binding z-score: 0.149
[17]
  PBM binding z-score: -0.225
[18]
  PBM binding z-score: 0.344
[19]
  PBM binding z-score: -0.0833
[20]
  PBM binding z-score: 2.05

## TGTCAAAGTTCATAGGTAACGTAAGTATCCACAC
[1]
  PBM binding z-score: 6.65
[2]
  PBM binding z-score: 5.95
[3]
  PBM binding z-score: 4.17
[4]
  PBM binding z-score: 4.02
[5]
  PBM binding z-score: 1.38
[6]
  PBM binding z-score: 5.13
[7]
  PBM binding z-score: 7.92
[8]
  PBM binding z-score: 7.41
[9]
  PBM binding z-score: 4.42
[10]
  PBM binding z-score: 6.63
[11]
  PBM binding z-score: 0.217
[12]
  PBM binding z-score: 4.39
[13]
  PBM binding z-score: 1.15
[14]
  PBM binding z-score: 2.16
[15]
  PBM binding z-score: 1.89
[16]
  PBM binding z-score: 5.05
[17]
  PBM binding z-score: 3.32
[18]
  PBM binding z-score: 4.15
[19]
  PBM binding z-score: 0.391
[20]
  PBM binding z-score: 4.9

## TCTGCTAGGTCAACAATGGTCAGCTAATCTGCTA
[1]
  PBM binding z-score: 3.1
[2]
  PBM binding z-score: 3.67
[3]
  PBM binding z-score: -0.0289
[4]
  PBM binding z-score: 2.16
[5]
  PBM binding z-score: 0.366
[6]
  PBM binding z-score: 3.29
[7]
  PBM binding z-score: 2.13
[8]
  PBM binding z-score: 3
[9]
  PBM binding z-score: 2.07
[10]
  PBM binding z-score: 2.54
[11]
  PBM binding z-score: 4.05
[12]
  PBM binding z-score: 4.05
[13]
  PBM binding z-score: 0.64
[14]
  PBM binding z-score: 0.264
[15]
  PBM binding z-score: 1.23
[16]
  PBM binding z-score: 1.94
[17]
  PBM binding z-score: -0.276
[18]
  PBM binding z-score: 2.29
[19]
  PBM binding z-score: -0.189
[20]
  PBM binding z-score: 4.11
